According to PubChem BioAssay AID1159580 (chemical genetic matrix, 2015):
The campaign covered roughly 5,500 compounds. About 2,000 (36%) were called active. Roughly 18% stayed inconclusive and do not appear here. Cut-off read from the data, not from the text of the source: active = normalized growth mostly below about 0.91 (no sharp cut-off); inconclusive = no clear call, values can overlap the other calls; inactive = mostly above about 0.92. This is one part of the list.

Experiment: chemical genetic growth profiling, strain panel (AID 1159580);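 note: tested at 20 µM; growth read once vehicle control cultures reached saturation at 30 °C; 1 = growth at the plate median or of vehicle wells; lower values mean less growth of the strain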
Conditions: S. cerevisiae deletion strains, growth OD
[1] = locus YBL105C, strain PKC1, stronger effect = lower value
[2] = locus YBR135W, strain CKS1, stronger effect = lower value
[3] = locus YBR136W, strain MEC1, stronger effect = lower value
[4] = locus YBR160W, strain CDC28, stronger effect = lower value
[5] = locus YDL017W, strain CDC7, stronger effect = lower value
[6] = locus YDL028C, strain MPS1, stronger effect = lower value
[7] = locus YDL101C, strain DUN1, stronger effect = lower value
[8] = locus YDL108W, strain KIN28, stronger effect = lower value
[9] = locus YDL132W, strain cdc53, stronger effect = lower value
[10] = locus YDL214C, strain PRR2, stronger effect = lower value
[11] = locus YDR052C, strain DBF4, stronger effect = lower value
[12] = locus YDR054C, strain cdc34, stronger effect = lower value
[13] = locus YDR226W, strain ADK1, stronger effect = lower value
[14] = locus YDR477W, strain SNF1, stronger effect = lower value
[15] = locus YER123W, strain YCK3, stronger effect = lower value
[16] = locus YER133W, strain GLC7, stronger effect = lower value
[17] = locus YFL009W, strain cdc4, stronger effect = lower value
[18] = locus YFL029C, strain CAK1, stronger effect = lower value
[19] = locus YFR003C, strain YPI1, stronger effect = lower value
[20] = locus YFR019W, strain FAB1, stronger effect = lower value
[21] = locus YFR028C, strain CDC14, stronger effect = lower value
[22] = locus YGR040W, strain KSS1, stronger effect = lower value
[23] = locus YGR052W, strain FMP48, stronger effect = lower value
[24] = locus YGR092W, strain DBF2, stronger effect = lower value
[25] = locus YHR030C, strain SLT2, stronger effect = lower value
[26] = locus YHR079C, strain IRE1, stronger effect = lower value
[27] = locus YHR082C, strain KSP1, stronger effect = lower value
[28] = locus YHR205W, strain SCH9, stronger effect = lower value
[29] = locus YIL147C, strain SLN1, stronger effect = lower value
[30] = locus YJL095W, strain BCK1, stronger effect = lower value
[31] = locus YJL128C, strain PBS2, stronger effect = lower value
[32] = locus YJL157C, strain FAR1, stronger effect = lower value
[33] = locus YJR016C, strain ILV3, stronger effect = lower value
[34] = locus YJR066W, strain TOR1 (second series), stronger effect = lower value
[35] = locus YJR066W, strain TOR1, stronger effect = lower value
[36] = locus YKL067W, strain YNK1, stronger effect = lower value
[37] = locus YKL101W, strain HSL1, stronger effect = lower value
[38] = locus YKL193C, strain SDS22, stronger effect = lower value
[39] = locus YLR113W, strain HOG1, stronger effect = lower value
[40] = locus YLR133W, strain CKI1, stronger effect = lower value
[41] = locus YLR403W, strain SFP1, stronger effect = lower value
[42] = locus YML070W, strain DAK1, stronger effect = lower value
[43] = locus YMR001C, strain CDC5, stronger effect = lower value
[44] = locus YMR205C, strain PFK2 (second series), stronger effect = lower value
[45] = locus YNL006W, strain LST8, stronger effect = lower value
[46] = locus YNL020C, strain ARK1, stronger effect = lower value
[47] = locus YNL161W, strain CBK1, stronger effect = lower value
[48] = locus YNL183C, strain NPR1, stronger effect = lower value
[49] = locus YNL207W, strain RIO2, stronger effect = lower value
[50] = locus YNL222W, strain SSU72, stronger effect = lower value
[51] = locus YNL307C, strain MCK1 (second series), stronger effect = lower value
[52] = locus YOL078W, strain AVO1, stronger effect = lower value
[53] = locus YOL136C, strain PFK27, stronger effect = lower value
[54] = locus YOR061W, strain CKA2, stronger effect = lower value
[55] = locus YOR231W, strain MKK1, stronger effect = lower value
[56] = locus YOR329C, strain SCD5, stronger effect = lower value
[57] = locus YPL031C, strain PHO85, stronger effect = lower value
[58] = locus YPL153C, strain RAD53, stronger effect = lower value
[59] = locus YPL204W, strain HRR25, stronger effect = lower value
[60] = locus YPL209C, strain IPL1, stronger effect = lower value
[61] = locus YPL256C, strain CLN2, stronger effect = lower value
[62] = locus YPR111W, strain DBF20, stronger effect = lower value
[63] = strain NNK1, stronger effect = lower value
[64] = strain TSCII, stronger effect = lower value
[65] = locus YAL013W, strain DEP1, stronger effect = lower value
[66] = locus YBR229C, strain ROT2, stronger effect = lower value
[67] = locus YDR150W, strain NUM1, stronger effect = lower value
[68] = locus YEL061C, strain CIN8, stronger effect = lower value
[69] = locus YGR078C, strain PAC10, stronger effect = lower value
[70] = locus YGR229C, strain SMI1, stronger effect = lower value
[71] = locus YHR087W, strain rtc3, stronger effect = lower value
[72] = locus YJR043C, strain POL32, stronger effect = lower value
[73] = locus YJR075W, strain HOC1, stronger effect = lower value
[74] = locus YLR039C, strain RIC1, stronger effect = lower value
[75] = locus YLR058C, strain SHM2 (second series), stronger effect = lower value
[76] = locus YLR085C, strain ARP6, stronger effect = lower value
[77] = locus YLR262C, strain YPT6, stronger effect = lower value
[78] = locus YML094W, strain GIM5, stronger effect = lower value
[79] = locus YMR219W, strain ESC1, stronger effect = lower value
[80] = locus YMR263W, strain SAP30, stronger effect = lower value
[81] = locus YNL153C, strain GIM3, stronger effect = lower value
[82] = locus YNL298W, strain CLA4 (second series), stronger effect = lower value
[83] = locus YNL322C, strain KRE1, stronger effect = lower value
[84] = locus YNR030W, strain Alg12, stronger effect = lower value
[85] = locus YPL055C, strain LGE1, stronger effect = lower value
[86] = locus YPL241C, strain CIN2, stronger effect = lower value
[87] = locus YPR135W, strain CTF4, stronger effect = lower value
[88] = locus YCL061C, strain MRC1, stronger effect = lower value
[89] = locus YDL134C, strain PPH21, stronger effect = lower value
[90] = locus YKL190W, strain CNB1, stronger effect = lower value
[91] = locus YMR307W, strain GAS1, stronger effect = lower value

Measured: normalized growth

Nc1ccc(Sc2ccccc2)nc1Sc1ccccc1
inactive: locus YAR019C, strain CDC15, stronger effect = lower value 0.947 | [1] 0.961 | [2] 0.957 | [3] 0.957 | [4] 0.95 | [5] 0.967 | [6] 0.942 | [7] 0.963 | [8] 0.958 | [9] 0.958 | [10] 0.927 | [11] 0.976 | [12] 0.947 | [13] 0.957 | [14] 0.901 | [15] 0.918 | [16] 0.927 | [17] 0.938 | [18] 0.935 | [19] 0.961 | [20] 0.984 | [21] 0.94 | [22] 0.909 | [23] 0.956 | [24] 0.875 | [26] 0.893 | [27] 0.948 | [28] 0.878 | [29] 0.962 | [30] 0.859 | [31] 0.886 | [32] 0.935 | [33] 0.965 | [34] 0.896 | [35] 0.851 | locus YKL048C, strain ELM1, stronger effect = lower value 0.969 | [36] 0.908 | [37] 0.913 | [38] 0.955 | locus YKL203C, strain TOR2, stronger effect = lower value 1.01 | [40] 0.945 | [41] 0.922 | [42] 0.915 | [43] 0.956 | [44] 0.938 | locus YMR277W, strain FCP1, stronger effect = lower value 0.938 | [45] 0.958 | [46] 0.938 | [47] 0.968 | [48] 0.956 | [49] 0.951 | [50] 0.951 | [51] 0.915 | [52] 0.956 | [53] 0.921 | [54] 0.919 | locus YOR119C, strain RIO1, stronger effect = lower value 0.935 | [55] 0.883 | [56] 0.962 | [57] 0.906 | [58] 0.906 | [59] 0.903 | [60] 0.959 | locus YPR025C, strain CCL1, stronger effect = lower value 0.956 | locus YPR106W, strain ISR1, stronger effect = lower value 0.957 | [62] 0.926 | [63] 0.954 | [64] 0.945
active: [25] 0.697 | [39] 0.757 | [61] 0.85

CCOC(=O)c1cc(CC)sc1NC(=O)c1ccc([N+](=O)[O-])o1
active: [10] 0.226 | [14] 0.327 | [15] 0.34 | [16] 0.347 | [20] 0.3 | [22] 0.43 | [23] 0.205 | [25] 0.281 | [27] 0.202 | [28] 0.153 | [30] 0.318 | [32] 0.372 | [34] 0.197 | [35] 0.212 | [36] 0.435 | [37] 0.451 | [39] 0.574 | [40] 0.18 | [41] 0.129 | [42] 0.471 | [44] 0.47 | [45] 0.507 | [46] 0.338 | [48] 0.175 | [51] 0.464 | [53] 0.378 | [54] 0.334 | [57] 0.169 | [58] 0.487 | [59] 0.464 | [61] 0.337
inactive: [1] 0.959 | [2] 0.992 | [3] 0.999 | [4] 1 | [5] 1 | [6] 0.988 | [8] 0.998 | [9] 0.996 | [11] 1 | [12] 0.985 | [13] 0.985 | [17] 0.985 | [18] 0.929 | [19] 1 | [21] 0.991 | [24] 0.505 | [26] 0.727 | [29] 1 | [31] 0.938 | [33] 0.95 | [38] 0.98 | [43] 0.998 | [47] 0.987 | [49] 0.995 | [50] 0.993 | [52] 1 | [55] 0.756 | [56] 1 | [60] 0.979 | [62] 0.906 | [63] 0.995 | [64] 0.998

CC(C)c1ccccc1NC(=S)N1CCN(c2ncc(C(F)(F)F)cc2Cl)CC1
inactive: [65] 1.02 | [66] 0.995 | [7] 0.985 | [67] 1.02 | [68] 1.01 | [69] 1.01 | [70] 0.963 | [25] 0.976 | [71] 1.02 | [72] 0.995 | [73] 0.972 | [75] 0.977 | [76] 1.1 | [78] 1.04 | [79] 0.992 | [80] 0.991 | [81] 1.02 | [82] 0.984 | [83] 0.998 | [84] 1.02 | [85] 1.13 | [86] 1.07 | [87] 1.17
active: [74] 0.761 | [77] 0.736

FC(F)(F)c1cnc(N2CCN(C(=S)Nc3ccccc3)CC2)c(Cl)c1
inactive: [65] 0.989 | [66] 1.01 | [88] 1 | [7] 0.999 | [89] 1.01 | [67] 0.963 | [68] 0.985 | [69] 0.993 | [25] 1.05 | [71] 1.03 | [72] 0.986 | [73] 1.02 | [90] 1.01 | [74] 0.984 | [75] 1.02 | [76] 1.03 | [77] 1.02 | [78] 0.952 | [79] 1.02 | [80] 0.982 | [91] 1 | locus YNL128W, strain TEP1, stronger effect = lower value 1.01 | [81] 0.972 | [82] 0.976 | [83] 1.01 | [84] 1 | locus YOL006C, strain TOP1, stronger effect = lower value 0.894 | [85] 0.938 | [86] 0.955 | [87] 0.981

Cc1cc(C)cc(NC(=S)N2CCN(c3ncc(C(F)(F)F)cc3Cl)CC2)c1
inactive: [65] 1 | [66] 1.01 | [88] 1 | [7] 1 | [89] 0.986 | [67] 0.997 | [68] 1.01 | [69] 1 | [70] 0.976 | [25] 1.02 | [71] 1.01 | [72] 1.01 | [73] 0.996 | [90] 0.98 | [74] 1.04 | [75] 1.01 | [76] 0.99 | [77] 1.03 | [78] 1.02 | [79] 0.999 | [80] 1 | [91] 0.907 | [81] 1.01 | [82] 1.06 | [83] 0.998 | [84] 1.02 | [85] 1.03 | [86] 0.886 | [87] 1
